This passage reports response results from PubChem BioAssay AID602197 (NMMLSC, 2012).

Each structure is given as a SMILES string. The list shows a part of the results. Unmarked numbers belong to inactive results. No stated cut-off is given here; in the data, active means response above about 24%; inactive means the rest.

This assay is described as follows: V-ATPase regulators in yeast, one dose – S. cerevisiae, pH-sensitive GFP, second cherry-pick, confirmation (AID 602197).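 Further: plate controls were vehicle wells for no effect and positive control wells for full effect.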 The note with it: S. cerevisiae pHLuorin cytosolic pH, V-ATPase proton transport; at 10 µM; hits give high values.

Turning to `Cc1ccccc1N1C(=O)NC(=O)/C(=C\c2cc(C)n(C)c2C)C1=O`, the response is 1.24%.

For `CC(=O)Nc1ccc(C(=O)C(Cc2ccccc2)N(C)C)cc1` (configuration not stated), the response is 2.66%.
